# In PubChem BioAssay AID1117290 (Broad Institute, 2014):
# Potency and affinity values are given separately. Calls of active or inactive are those of the source.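 The calls were made as follows: active = every replicate test called active, each showing a drop in signal with a fitted potency within twice the top tested dose; inconclusive = tests disagree, or fits are weak, flat midrange or poor; inactive = every test flat, rising or fitted past the limit.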
# Assay: A549 cell cytotoxicity, dose response, cytotoxicity control, CellTiter-Glo luminescence, dry powder, set 18 (AID 1117290)
# Details: A549 viability, CellTiter-Glo ATP luminescence, 72 h; series mostly up to 26 µM
row,SMILES,outcome
1,CC(=O)N1CCN(C(=O)C(C)(C)NC(=O)Nc2ccc(C)cc2)CC1,inactive
2,COc1ccc(C2=NN(c3ccc(C(=O)O)cc3)C(c3ccc(OC)c(OC)c3)C2)cc1 (stereo unspecified),inactive
3,Cc1ccc(NC(=O)NC2(C(=O)N3CCOCC3)CCCCC2)cc1,inactive
4,CC(=O)N1CCN(C(=O)C2(NC(=O)NC(C)(C)C)CCCCC2)CC1,inactive
5,O=S(=O)(Nc1cc(C(F)(F)F)ccc1N1CCCCC1)c1ccc(-c2ccccc2)cc1,inactive
6,COc1ccc(C(=O)Nc2cc(C)ccc2N2CCCCC2)cc1S(=O)(=O)O,inactive
7,CC(=O)N1CCN(C(=O)C2(NC(=O)Nc3ccc(C(C)C)cc3)CCCCC2)CC1,inactive
8,O=[N+]([O-])c1ccc(S(=O)(=O)Nc2cc(C(F)(F)F)ccc2N2CCCCC2)c([N+](=O)[O-])c1,inactive
9,N#Cc1ccc(S(=O)(=O)Nc2cc(C(F)(F)F)ccc2N2CCCCC2)cc1,inactive
10,COc1cccc(NC(=O)NC2(C(=O)N3CCN(C(C)=O)CC3)CCCCC2)c1,inactive
11,O=S(=O)(Nc1cc(C(F)(F)F)ccc1N1CCCCC1)c1ccccc1,inactive
12,O=S(=O)(Nc1cc(C(F)(F)F)ccc1N1CCCCC1)c1ccc(F)cc1,inactive
13,CC(=O)N1CCN(C(=O)C2(NC(=O)Nc3ccc(F)cc3)CCCCC2)CC1,inactive
14,CC(=O)N1CCN(C(=O)C2(NC(=O)NCCc3ccccc3)CCCCC2)CC1,inactive
15,COc1ccc(C(=O)Nc2cc(C(F)(F)F)ccc2N2CCOCC2)cc1S(=O)(=O)O,inactive
16,Cn1cnc(S(=O)(=O)Nc2cc(C(F)(F)F)ccc2N2CCCCC2)c1,inactive
17,COc1ccc(C(=O)O)cc1S(=O)(=O)Nc1cc(C(F)(F)F)ccc1N(C)C,inactive
18,CC(=O)N1CCN(C(=O)C2(NC(=O)Nc3ccccc3)CCCC2)CC1,inactive
19,Cc1ccc(NC(=O)NC2(C(=O)N3CCN(c4ccccc4)CC3)CCCCC2)cc1,inactive
20,Cc1ccc(NC(=O)NC2(C(=O)N3CCNCC3)CCCCC2)cc1,inactive
21,COc1ccc(C(=O)O)cc1S(=O)(=O)N1CCN(c2ccc(C(F)(F)F)cc2N)CC1,inactive
22,COc1ccc(C(=O)Nc2cc(C(F)(F)F)ccc2N2CCCCC2)cc1S(=O)(=O)O,inactive
23,COc1ccc(C(=O)Nc2ccccc2N2CCCCC2)cc1S(=O)(=O)O,inactive
24,CC(=O)N1CCN(C(=O)[C@@H]2CCN2C(=O)Nc2ccc(C)cc2)CC1,inactive
25,CC(=O)N1CCN(C(=O)C2(NC(=O)Nc3ccccc3C(F)(F)F)CCCCC2)CC1,inactive
26,COc1ccc(C(=O)Nc2cc(C(F)(F)F)ccc2N2CCCC2)cc1S(=O)(=O)O,inactive
